Experimental findings from the supplement of paper PMC6555819 are described below.

The test deals with PPARg DBDmut IVT, anti-PPARg (DBD mutation: PPARg1 K132A/R137A, NR concentration 270 nM). Description: PBM binding z-score (relative to random genomic background probes); higher = stronger binding; sequences stand for … in GC…GCGATTGACAGCGTAGAATGAAGG
The procedure, abridged:
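For binding z-scores, the reference was random background probes on custom Agilent 4×180K protein-binding microarrays. These arrays were incubated 1 h with ligand-free nuclear receptor dimers in PBS pH 7.4, 2% milk, 0.02% Triton X-100, 1 mM DTT, 0.2 mg/mL BSA and 0.4 mg/ml salmon testes DNA. Fluorescence was scanned after antibody detection of each partner (one per run) and regression-normalized.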
AAATGTAGGTTATCGGGTCATTCAGTTTGCGCAT gave a PBM binding z-score of 1.48.

Regarding TCTTGTAGATCAACAGGAGGTAAAGAAAGATCGA, the PBM binding z-score came to 0.824.

Sequence CCTTACGGGTCACGAGGTTATGGCACGACGAGCG had a PBM binding z-score of 0.892.

In the case of CCTCGGAGGACAGAAGATCAGAGCTGTCCGCTTT, the PBM binding z-score is -1.48.

TTACCAAGGCGAGCTGAGGTCGTTGATCCAACTC came in with a PBM binding z-score of -0.938.

TCTAGTAGATCAGCAGGTTAAGAAAGCTGGCCAA showed a PBM binding z-score of -1.02.

Take GCGACTGGGGCATCAGCAGGTTACGATAACTTAA: the PBM binding z-score was -0.712.

On to CGAACTAGGTCATCCAGGACAGTAAATACATTGA, for which the PBM binding z-score worked out at 3.62.

The sequence ACTATTAGTTGAGACGAAGGCAACCGATAGGTTG displayed a PBM binding z-score of 0.396.

TCGAGTTGGTTAGTCGGGGCATTCAGCCAACATA: the PBM binding z-score was -0.529.

Sequence TAGCCTAGGTCATTCAGGGGCCTGTATAGAAAGC gave a PBM binding z-score of -0.0908.

In the case of TAGCCAAGGTCATGGGCCAGTATACCACGCGAAC, the PBM binding z-score stood at 1.48.

TCTAGTTGGGCACGGAGGTCACACACGACGGGTA: the PBM binding z-score was -0.0176.

With ATCTCTAGGTAAAGTACAGTGAAAGATCGATAGA, the PBM binding z-score was 1.25.

With GTACCAAGATGAATAGGTCGTTGATGAGTAGGCG, the PBM binding z-score worked out at 0.255.

Consider CGAACTAGGTCCGAACAGGACAGTGAAGGATGAT, for which the PBM binding z-score was -0.172.

CTCGAAAGGTCGTTCTCAGGTGAGTATACCAAAC returned a PBM binding z-score of 0.753.

Sequence CAAACTAAGTCAAGGTCAAAGTCGGTTTGTGCCA showed a PBM binding z-score of 0.588.

The sequence GTTGCTAGGTCAGGTTGGTCAGCTAACGGGTACG showed a PBM binding z-score of -0.614.

In turn, CCAACGAGGGCATGAGTTGATAGCAAATGCCGAT registered a PBM binding z-score of -0.467.

As to TCTTGTAGATCGGCAGGTTAAGAAAGCTGGCCAA, the PBM binding z-score is -0.268.

Consider TCGAGTAGGTTAGGGGCATTCAAAATGGCGTCGA, for which the PBM binding z-score is -0.184.

TAGCCTAGGTCATTCAGGGGCCAGTCTAGAAAGC registered a PBM binding z-score of 0.0209.

The sequence TCTCCTAGGTCAGTTGGTCAGCTAACGAGCTGCC had a PBM binding z-score of 0.66.

As for ATCGAAAGGTCGTGAGGTGAGTGTACAGAAAGGC, the PBM binding z-score was determined as 0.59.

With CGTCAAAGTTCAAGGTAACGGAACAGAAAGCAGC, the PBM binding z-score stood at 0.919.

ACTATTAGTTGAGACGAGGGCAAACGATAGGTTG displayed a PBM binding z-score of 1.15.

The sequence TCGAGTAGGTTAGGGGCTTTCAGAATGGCGTCGA returned a PBM binding z-score of -0.419.

The sequence CGAGCTAGGTCAAGGACAGTGAATCTCCGCACGC had a PBM binding z-score of -1.07.

On to ATCTCTAGGTAAGAAGTTCAGTGAAAGAGAGGAC, for which the PBM binding z-score stood at 1.32.

TTACCAAGGGGAGCTGAGGTCGTTGATCCAACTC gave a PBM binding z-score of -0.633.

The sequence ACAGACAGTTGAGTGAAGGTAACTCAGCTGGACG returned a PBM binding z-score of -0.693.

Regarding TCTCGGAGGACACGTAAGGTCAGAGCTCGACATC, the PBM binding z-score was -0.877.

Sequence ATCTCTAGGTAACAAGTTAAGTGAAAGAGAGGAC yielded a PBM binding z-score of 1.54.

As to CTCGAAAAGTCGTGCTCAGGTGAGTATACCAAAC, the PBM binding z-score was 0.325.

Regarding TGAATGAGGTTATAAGCTCAGGGAACGTTGCAAA, the PBM binding z-score turned out to be 0.543.

For the sequence AGAATGAGGTTATAAAGATCAGGGAATTGCGGTC, the PBM binding z-score is 0.696.

With CAAACTAGGTCACCGGAAGGTCAACGTCCGCATG, the PBM binding z-score was 1.2.

ATAGGTAGGTTAGCTGGGGTCATTCAGACTAGGC: the PBM binding z-score came out at 0.716.

As to TCTATTAGTTGACTAGGGCAACCGAAACAGCGGA, the PBM binding z-score came out at 0.987.
